Columns and labels:
Assay in all cases: DAPPL (digital affinity profiling via proximity ligation, sequencing); 10 mM Tris-HCl pH 7.5, 50 mM NaCl, 1 mM DTT, 4% glycerol, room temperature, 30 min; GST-TFs on glutathione beads, 16-mer random dsDNA library, 0.1% formaldehyde crosslink after washing; high values mean tight binding
Settings in all cases: protein: recombinant; tags: N-terminal GST; dsDNA, one strand shown
ERF = target: T1, ERF (Homo sapiens, UniProt P50548 1-548)
T1 sequence: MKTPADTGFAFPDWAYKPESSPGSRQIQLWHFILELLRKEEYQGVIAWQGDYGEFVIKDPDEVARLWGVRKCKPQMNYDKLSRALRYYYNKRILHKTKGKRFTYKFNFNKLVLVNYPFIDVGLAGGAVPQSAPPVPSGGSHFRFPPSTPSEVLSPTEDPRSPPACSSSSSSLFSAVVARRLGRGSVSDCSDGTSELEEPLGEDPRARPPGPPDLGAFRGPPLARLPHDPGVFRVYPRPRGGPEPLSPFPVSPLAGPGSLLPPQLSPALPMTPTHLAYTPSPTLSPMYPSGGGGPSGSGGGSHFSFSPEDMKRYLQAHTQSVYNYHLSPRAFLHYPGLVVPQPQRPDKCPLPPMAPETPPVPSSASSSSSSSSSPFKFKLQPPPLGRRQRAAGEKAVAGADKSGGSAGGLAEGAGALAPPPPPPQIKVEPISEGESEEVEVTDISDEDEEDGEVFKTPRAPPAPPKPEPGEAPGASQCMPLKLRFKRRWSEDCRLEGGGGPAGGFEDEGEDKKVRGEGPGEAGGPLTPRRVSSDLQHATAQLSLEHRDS
Summary of the method: (§1)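 Beads coated with glutathione captured GST-fused human transcription factors that had been expressed in yeast, and the factors were then given DNA barcodes and pooled with a tag-only sample. The pools were incubated with 200 nmole of a random double-stranded 16-mer DNA library in Tris/NaCl/DTT/glycerol buffer for 30 min at room temperature, washed, crosslinked with 0.1% formaldehyde and proximity-ligated with BsaI/T4 ligase at 37 °C for 1 h. PCR amplification and Illumina NextSeq500 sequencing came last. Binding signal is each hexamer's read frequency for a factor divided by its frequency for the tag-only sample.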

ETV3L = target: T2, ETV3L (Homo sapiens, UniProt Q6ZN32 1-361)
T2 sequence: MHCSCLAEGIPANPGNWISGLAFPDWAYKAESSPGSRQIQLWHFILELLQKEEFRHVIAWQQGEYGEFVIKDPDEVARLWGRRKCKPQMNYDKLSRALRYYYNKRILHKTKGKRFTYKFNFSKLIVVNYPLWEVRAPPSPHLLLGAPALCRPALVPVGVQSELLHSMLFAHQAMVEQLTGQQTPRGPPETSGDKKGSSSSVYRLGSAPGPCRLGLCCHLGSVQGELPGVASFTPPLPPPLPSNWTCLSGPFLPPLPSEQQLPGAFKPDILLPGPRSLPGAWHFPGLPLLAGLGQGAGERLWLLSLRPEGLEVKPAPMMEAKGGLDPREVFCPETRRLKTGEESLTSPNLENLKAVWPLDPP
Summary of the method: as §1

ETS2 = target: T3, ETS2 (Homo sapiens, UniProt P15036 1-469)
T3 sequence: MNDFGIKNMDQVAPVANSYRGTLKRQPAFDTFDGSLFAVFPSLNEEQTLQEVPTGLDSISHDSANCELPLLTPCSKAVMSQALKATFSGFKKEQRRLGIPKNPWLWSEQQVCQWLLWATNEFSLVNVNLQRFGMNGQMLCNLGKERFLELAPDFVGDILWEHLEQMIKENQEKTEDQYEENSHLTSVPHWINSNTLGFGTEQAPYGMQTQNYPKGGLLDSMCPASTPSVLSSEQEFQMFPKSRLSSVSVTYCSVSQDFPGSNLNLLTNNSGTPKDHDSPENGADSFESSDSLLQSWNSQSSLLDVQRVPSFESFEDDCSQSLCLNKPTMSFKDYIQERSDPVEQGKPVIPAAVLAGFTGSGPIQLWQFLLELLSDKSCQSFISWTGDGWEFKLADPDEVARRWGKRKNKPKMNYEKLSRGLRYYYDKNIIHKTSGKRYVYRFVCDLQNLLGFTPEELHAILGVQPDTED
Summary of the method: as §1

SPDEF = target: T4, SPDEF (Homo sapiens, UniProt O95238 1-335)
T4 sequence: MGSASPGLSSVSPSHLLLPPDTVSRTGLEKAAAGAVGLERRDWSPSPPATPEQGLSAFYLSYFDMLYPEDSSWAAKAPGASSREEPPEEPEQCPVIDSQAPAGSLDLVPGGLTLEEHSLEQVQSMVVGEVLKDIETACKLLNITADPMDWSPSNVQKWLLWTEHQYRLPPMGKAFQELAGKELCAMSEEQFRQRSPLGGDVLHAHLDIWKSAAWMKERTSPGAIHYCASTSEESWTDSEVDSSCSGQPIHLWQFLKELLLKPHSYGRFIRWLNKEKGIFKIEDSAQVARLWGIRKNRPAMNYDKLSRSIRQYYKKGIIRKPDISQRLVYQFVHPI
Summary of the method: as §1

ETV7 = target: T5, ETV7 (Homo sapiens, UniProt Q9Y603 1-341)
T5 sequence: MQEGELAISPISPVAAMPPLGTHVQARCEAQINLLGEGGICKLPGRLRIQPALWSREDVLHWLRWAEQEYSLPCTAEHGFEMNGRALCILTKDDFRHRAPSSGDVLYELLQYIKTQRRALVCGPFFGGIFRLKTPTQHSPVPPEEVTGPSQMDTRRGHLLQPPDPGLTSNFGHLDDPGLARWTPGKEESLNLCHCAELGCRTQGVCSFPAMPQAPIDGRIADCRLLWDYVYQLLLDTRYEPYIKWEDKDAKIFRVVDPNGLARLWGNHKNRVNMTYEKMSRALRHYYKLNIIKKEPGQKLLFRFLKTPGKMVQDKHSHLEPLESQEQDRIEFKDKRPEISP
Summary of the method: as §1

ELF5 = target: T6, ELF5 (Homo sapiens, UniProt Q9UKW6-2 1-255)
T6 sequence: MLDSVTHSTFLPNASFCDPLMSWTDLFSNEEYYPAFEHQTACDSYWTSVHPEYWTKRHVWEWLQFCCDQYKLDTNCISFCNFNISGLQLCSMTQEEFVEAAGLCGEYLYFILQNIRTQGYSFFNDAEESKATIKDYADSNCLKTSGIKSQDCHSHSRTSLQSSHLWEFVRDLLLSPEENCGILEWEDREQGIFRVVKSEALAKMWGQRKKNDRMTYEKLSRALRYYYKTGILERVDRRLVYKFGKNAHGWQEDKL
Summary of the method: as §1

ETV3 = target: T7, ETV3 (Homo sapiens, UniProt P41162-2 1-143)
T7 sequence: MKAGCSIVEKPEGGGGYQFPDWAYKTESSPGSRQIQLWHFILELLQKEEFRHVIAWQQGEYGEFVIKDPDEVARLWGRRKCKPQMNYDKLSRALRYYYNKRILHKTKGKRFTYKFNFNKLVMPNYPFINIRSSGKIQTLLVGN
Summary of the method: as §1

ETV6 = ETV6 (Homo sapiens, UniProt P41212 1-452)
ETV6, sequence (P41212 whole entry): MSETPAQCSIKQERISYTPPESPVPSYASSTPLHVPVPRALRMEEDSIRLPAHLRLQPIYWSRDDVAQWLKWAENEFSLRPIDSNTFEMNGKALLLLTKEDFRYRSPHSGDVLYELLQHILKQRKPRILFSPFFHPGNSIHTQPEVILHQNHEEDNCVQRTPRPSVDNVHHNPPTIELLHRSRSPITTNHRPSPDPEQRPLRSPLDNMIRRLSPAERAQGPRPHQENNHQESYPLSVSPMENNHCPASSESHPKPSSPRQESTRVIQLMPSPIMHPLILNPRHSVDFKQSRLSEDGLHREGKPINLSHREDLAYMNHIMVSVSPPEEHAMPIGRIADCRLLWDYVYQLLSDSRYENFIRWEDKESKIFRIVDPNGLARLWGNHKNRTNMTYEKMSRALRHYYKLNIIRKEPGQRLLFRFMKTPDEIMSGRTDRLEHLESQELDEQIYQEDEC
Summary of the method: as §1

GTTCTT
binding signal (ERF): 1.16 fold enrichment (6-mer frequency, TF over GST control) | binding signal (ETV3L): 1.28 fold enrichment (6-mer frequency, TF over GST control) | binding signal (ETS2): 1.2 fold enrichment (6-mer frequency, TF over GST control) | binding signal (SPDEF): 1.06 fold enrichment (6-mer frequency, TF over GST control) | binding signal (ETV7): 1.18 fold enrichment (6-mer frequency, TF over GST control) | binding signal (ELF5): 1.24 fold enrichment (6-mer frequency, TF over GST control) | binding signal (ETV3): 1.09 fold enrichment (6-mer frequency, TF over GST control) | binding signal (ETV6): 1.15 fold enrichment (6-mer frequency, TF over GST control)

AGTGCT
binding signal (ERF): 1.41 fold enrichment (6-mer frequency, TF over GST control) | binding signal (ETV3L): 1.32 fold enrichment (6-mer frequency, TF over GST control) | binding signal (ETS2): 1.46 fold enrichment (6-mer frequency, TF over GST control) | binding signal (SPDEF): 1.33 fold enrichment (6-mer frequency, TF over GST control) | binding signal (ETV7): 1.37 fold enrichment (6-mer frequency, TF over GST control) | binding signal (ELF5): 1.48 fold enrichment (6-mer frequency, TF over GST control) | binding signal (ETV3): 1.56 fold enrichment (6-mer frequency, TF over GST control) | binding signal (ETV6): 1.52 fold enrichment (6-mer frequency, TF over GST control)

GCCTAC
binding signal (ERF): 1.12 fold enrichment (6-mer frequency, TF over GST control) | binding signal (ETV3L): 1.29 fold enrichment (6-mer frequency, TF over GST control) | binding signal (ETS2): 1.23 fold enrichment (6-mer frequency, TF over GST control) | binding signal (SPDEF): 1.12 fold enrichment (6-mer frequency, TF over GST control) | binding signal (ETV7): 1.08 fold enrichment (6-mer frequency, TF over GST control) | binding signal (ELF5): 1.17 fold enrichment (6-mer frequency, TF over GST control) | binding signal (ETV3): 1.3 fold enrichment (6-mer frequency, TF over GST control) | binding signal (ETV6): 1.19 fold enrichment (6-mer frequency, TF over GST control)

CACTTT
binding signal (ERF): 1.3 fold enrichment (6-mer frequency, TF over GST control) | binding signal (ETV3L): 1.24 fold enrichment (6-mer frequency, TF over GST control) | binding signal (ETS2): 1.32 fold enrichment (6-mer frequency, TF over GST control) | binding signal (SPDEF): 1.16 fold enrichment (6-mer frequency, TF over GST control) | binding signal (ETV7): 1.26 fold enrichment (6-mer frequency, TF over GST control) | binding signal (ELF5): 1.23 fold enrichment (6-mer frequency, TF over GST control) | binding signal (ETV3): 1.32 fold enrichment (6-mer frequency, TF over GST control) | binding signal (ETV6): 1.26 fold enrichment (6-mer frequency, TF over GST control)

CTGAAT
binding signal (ERF): 1.47 fold enrichment (6-mer frequency, TF over GST control) | binding signal (ETV3L): 1.32 fold enrichment (6-mer frequency, TF over GST control) | binding signal (ETS2): 1.32 fold enrichment (6-mer frequency, TF over GST control) | binding signal (SPDEF): 1.53 fold enrichment (6-mer frequency, TF over GST control) | binding signal (ETV7): 1.17 fold enrichment (6-mer frequency, TF over GST control) | binding signal (ELF5): 1.18 fold enrichment (6-mer frequency, TF over GST control) | binding signal (ETV3): 1.29 fold enrichment (6-mer frequency, TF over GST control) | binding signal (ETV6): 1.22 fold enrichment (6-mer frequency, TF over GST control)

CATATA
binding signal (ERF): 1.04 fold enrichment (6-mer frequency, TF over GST control) | binding signal (ETV3L): 1.09 fold enrichment (6-mer frequency, TF over GST control) | binding signal (ETS2): 1.08 fold enrichment (6-mer frequency, TF over GST control) | binding signal (SPDEF): 1.02 fold enrichment (6-mer frequency, TF over GST control) | binding signal (ETV7): 1.1 fold enrichment (6-mer frequency, TF over GST control) | binding signal (ELF5): 1.01 fold enrichment (6-mer frequency, TF over GST control) | binding signal (ETV3): 1.09 fold enrichment (6-mer frequency, TF over GST control) | binding signal (ETV6): 1.12 fold enrichment (6-mer frequency, TF over GST control)

TGGACT
binding signal (ERF): 1.25 fold enrichment (6-mer frequency, TF over GST control) | binding signal (ETV3L): 1.22 fold enrichment (6-mer frequency, TF over GST control) | binding signal (ETS2): 1.27 fold enrichment (6-mer frequency, TF over GST control) | binding signal (SPDEF): 1.2 fold enrichment (6-mer frequency, TF over GST control) | binding signal (ETV7): 1.19 fold enrichment (6-mer frequency, TF over GST control) | binding signal (ELF5): 1.22 fold enrichment (6-mer frequency, TF over GST control) | binding signal (ETV3): 1.25 fold enrichment (6-mer frequency, TF over GST control) | binding signal (ETV6): 1.28 fold enrichment (6-mer frequency, TF over GST control)

Source: paper PMC7862700, “An all-to-all approach to the identification of sequence-specific readers for epigenetic DNA modifications on cytosine”
